Data on 13 molecules can be found in the supplement of paper PMC10127200.

Counter-ions that a name gives are not always drawn.

The subject of the test is A549. Briefly: Euclidean distance of Cell Painting phenotypic profile (signed KS, 77 features) to DMSO centroid (dimensionless distance); 5 or 10 uM (library dependent); higher = stronger phenotypic change vs DMSO (phenoactivity). Conditions: 48 h. The essentials:
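Five cancer lines, together with a healthy fibroblast line, received library compounds for 48 h at a library-dependent 10 or 5 uM and 0.1% DMSO final. Harmony then derived 77 features from confocal 20X images (9 fields/well) of the stained cells, scoring each as a signed Kolmogorov-Smirnov statistic against same-plate vehicle wells. After plate-position correction, correlation weighting and replicate averaging at the top dose, phenoactivity was taken as each profile's Euclidean distance to the median vehicle profile.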
For the molecule `CCOC(=O)N1CCC(=C2c3ccc(Cl)cc3CCc3cccnc32)CC1` [Loratadine], the Euclidean distance came to 1.34.

`COc1ccc2c(c1)c(CC(=O)O)c(C)n2C(=O)c1ccc(Cl)cc1` [Indomethacin] yielded an Euclidean distance of 0.49.

In turn, `NC(=O)N1c2ccccc2CC(=O)c2ccccc21` [Oxcarbazepine] returned an Euclidean distance of 1.39.

Consider `CC(C)CCCC(C)N` (stereo not drawn) [Octodrine (2-Amino-6-methylheptan)], for which the Euclidean distance stood at 0.649.

In the case of `CN(C)C(=O)COC(=O)Cc1ccc(OC(=O)c2ccc(NC(=N)N)cc2)cc1` [Camostat Mesilate], the Euclidean distance came to 0.62.

With `C[C@]12CC[C@@H]3c4ccc(O)cc4CC[C@H]3[C@@H]1CCC2=O` [Estrone], the Euclidean distance came out at 0.907.

For `Cc1ccnc(NS(=O)(=O)c2ccc(N)cc2)n1` [Sulfamerazine], the Euclidean distance came to 0.793.

Consider `CCNC(=O)c1[nH]nc(-c2cc(Cl)c(O)cc2O)c1-c1ccc(OC)cc1`, for which the Euclidean distance stood at 3.74.

As for `CC[C@@H]1C(=O)OC[C@@H]1Cc1cncn1C` [Pilocarpine HCl], the Euclidean distance was found to be 0.624.

The molecule `C[C@H]1O[C@@H](n2cc(F)c(=O)[nH]c2=O)[C@H](O)[C@@H]1O` [Doxifluridine] showed an Euclidean distance of 1.07.

For the molecule `Cc1ccccc1C(=O)Nc1ccc(C(=O)N2CCCC(O)c3cc(Cl)ccc32)c(C)c1` (stereo not drawn) [Tolvaptan], the Euclidean distance turned out to be 0.937.

The molecule `C[C@@H](N)[C@H]1CC[C@H](C(=O)Nc2ccncc2)CC1` yielded an Euclidean distance of 3.33.

In turn, `CC(CCc1ccccc1)NCC(O)c1ccc(O)c(C(N)=O)c1` (stereo not drawn) [Labetalol HCl] gave an Euclidean distance of 0.727.
